Giardia FBPA inh-1: Giardia lamblia aldolase inhibition | hit rate 0.71% among 290,000 | purified Giardia FBPA | Potency, µM (doses to about 59.6 µM), without a hit: at the top dose activity, negative = inhibition, hits mostly inhibitors | A8B2U2; also: potency is read from the fitted curve at half-maximal effect; % is scaled to controls: 0 for no effect and ±100 for the full control effect; nearly all actives have a fitted effect of over 55% in size
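40 nM FBPA preincubated 10 min at RT with compound (up to 57.5 uM final), then substrate plus GAPDH/TPI/NAD/arsenate coupling and diaphorase/resazurin added. Fluorescence read after 20 min at RT, 525/598 nm.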
LmPK inh: LmPK (Leishmania mexicana) enzyme inhibition. Q27686. purified LmPK, Kinase-Glo ATP luminescence, 1 h. Potency, µM (doses to about 57.5 µM), for inactives: at the top dose activity change, negative = inhibition, actives largely listed as inhibitors. hit rate 0.37% among 290,000. AID 1721; also: potency is read from the fitted curve at half-maximal effect; % is scaled to controls: 0 for no effect and ±100 for the full control effect
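In 50 mM imidazole pH 7.2 with 7 mM MgCl2, LmPK (0.1 nM) turned over PEP (0.5 mM) and ADP (0.1 mM) for 1 h at room temperature. Luciferase read-out of ATP.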
Shiga inhibitor: Shiga toxin inhibition; hit rate 9.2% among 290,000; Vero cells, Shiga toxin protein synthesis inhibition reporter; inhibition, % at 38.7 µM; AID 2315; in the data active = inhibition mostly above about 28%, no sharp cut-off; inactive = mostly below about 43%; also: 0% is about no effect
TbPYK inhibitor: T. brucei pyruvate kinase inhibition | Q57TT1 | TbPYK enzyme, Kinase-Glo Plus ATP luminescence, 45 min | Potency, µM (top dose mostly 76.8 µM), for the others: at the highest dose activity, negative = inhibition, usual class: inhibitors | hit rate 0.12% among 410,000; also: potency is read from the fitted curve at half-maximal effect; % is scaled to controls: 0 for no effect and ±100 for the full control effect; nearly all actives have a fitted effect of over 50% in size
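Readout: single end-point luminescence (Kinase-Glo Plus, 10 min). Reaction conditions were TbPYK/substrate plus 130 uM ADP, 45 min at RT, pH 7.2 TEA buffer. No-enzyme wells served as controls, and data were normalized before concentration-response fitting.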
RE007 growth inh: less growth of the S. pombe RE007 Vpr strain; S. pombe RE007 Vpr strain, BacTiter-Glo ATP luminescence, 24 h; Potency, µM (top dose mostly 92.2 µM), for inactives: at the top dose activity change, negative = less growth, usual class: inhibitors; hit rate 0.21% among 360,000; AID 651644; active = well fitted falling curve with a large enough effect; inconclusive = small, poorly fitted or top-dose-only effect; inactive = no such curve, though single readings can be large or run the other way; also: potency is read from the fitted curve at half-maximal effect; % is scaled to controls: 0 for no effect and ±100 for the full control effect; nearly all actives have a fitted effect of over 50% in size
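Fission yeast RE007 carrying one integrated HIV-1 vpr copy, seeded at OD 0.01 in PMG+AL medium with 23 nL pinned compound. Grown 24 h at 30 degrees; viability read by BacTiter-Glo luminescence after 5 min.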
Cycloheximide cs: counter-screen hit for Shiga toxin inhibitors, cycloheximide; cell reporter, cycloheximide protein synthesis inhibition counterscreen; hit rate 12% among 300,000; max response, %; in the data active = max response mostly above about 13%, no sharp cut-off; inactive = mostly below about 14%; also: read at 38.3 µM for the half of the compounds with a filed dose; 0% is about no effect
Giardia growth: Giardia lamblia growth inhibition; hit rate 5% among 1,500; shares compounds with Giardia FBPA inh-1; Giardia lamblia trophozoite growth inhibition; Potency, µM (highest dose often 57.5 µM), without a hit: top-dose activity change, negative = inhibition, actives largely listed as inhibitors;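 also: potency is read from the fitted curve at half-maximal effect; trophozoites exposed to compound for 48 h at 37 °C; % is scaled to controls: 0 for no effect and ±100 for the full control effect; nearly all actives have a fitted effect of over 70% in size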
Mammal cell tox: toxic to mammalian cells in Giardia aldolase counter-screen | shares compounds with Giardia FBPA inh-1 | mammalian cell viability counter-screen, qHTS | Potency, µM (highest dose often 57.5 µM), inactives show at the top dose viability change, negative = toxicity, hits mostly inhibitors | hit rate 4% among 1,500;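 also: Chinese hamster ovary cells used as mammalian cytotoxicity surrogate; viability measured as cellular ATP by luminescence; potency is read from the fitted curve at half-maximal effect; compound exposure lasted 48 h before reading; % is scaled to controls: 0 for no effect and ±100 for the full control effect; nearly all actives have a fitted effect of over 60% in size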
Giardia FBPA inh-2: confirmation of Giardia fructose-bisphosphate aldolase inhibitors; Potency, µM (doses to about 57.5 µM), inactives show top-dose activity change, negative = inhibition, usual class: inhibitors; purified Giardia aldolase enzyme activity, qHTS; AID 2787; shares compounds with Giardia FBPA inh-1; hit rate 5% among 1,500; also: potency is read from the fitted curve at half-maximal effect; % is scaled to controls: 0 for no effect and ±100 for the full control effect; nearly all actives have a fitted effect of over 45% in size
Rabbit FBPA inh: selectivity test for Giardia aldolase inhibitors: rabbit aldolase | hit rate 4% among 1,500 | shares compounds with Giardia FBPA inh-1 | Rabbit muscle FBPA enzyme inhibition, selectivity counter-screen | AID 2794 | Potency, µM (highest dose often 57.5 µM), for the others: top-dose activity, negative = inhibition, most hits filed as inhibitors; also: potency is read from the fitted curve at half-maximal effect; % is scaled to controls: 0 for no effect and ±100 for the full control effect; nearly all actives have a fitted effect of over 60% in size
Target sequence (P00883 whole entry, looked up): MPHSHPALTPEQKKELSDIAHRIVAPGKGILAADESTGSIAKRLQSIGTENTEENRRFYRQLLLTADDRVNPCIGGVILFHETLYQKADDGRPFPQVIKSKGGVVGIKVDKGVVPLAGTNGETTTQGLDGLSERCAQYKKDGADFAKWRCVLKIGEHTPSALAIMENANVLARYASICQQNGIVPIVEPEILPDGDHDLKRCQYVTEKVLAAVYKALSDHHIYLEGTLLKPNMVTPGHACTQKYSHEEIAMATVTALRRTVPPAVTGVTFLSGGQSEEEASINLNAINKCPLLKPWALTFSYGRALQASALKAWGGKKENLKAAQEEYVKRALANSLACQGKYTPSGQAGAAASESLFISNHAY
GAPDH counter: counter-screen for Giardia aldolase inhibitors: GAPDH coupling enzyme. shares compounds with Giardia FBPA inh-1. GAPDH coupling enzyme counterscreen, biochemical, qHTS. Potency, µM (highest dose often 57.5 µM), for the others: at the highest dose activity change, negative = inhibition, hits mostly inhibitors. hit rate 6% among 1,500; also: potency is read from the fitted curve at half-maximal effect; % is scaled to controls: 0 for no effect and ±100 for the full control effect; nearly all actives have a fitted effect of over 55% in size
An asterisk follows results filed as active; [ ] = dose if it differs, or a comment. The sample as a whole holds a higher share of hits than the screen did. Unless noted, calls follow the shape of the dose curve; as a rule, active = well fitted curve in the direction sought with a large enough effect; inconclusive = small, poorly fitted or top-dose-only effect, or another doubt; inactive = no such curve, though single readings can be large; an effect the other way counts as inactive or inconclusive.

Results for CCOC(=O)c1ccc(NC(=O)CC2C(=O)N(c3ccc(C)cc3)C(=O)N2C2CCCC2)cc1 (stereo not given) ?
TbPYK inhibitor: 0%

How did Cc1ccccc1C(N)c1ccncc1 (stereo not given) do in these assays?
Giardia FBPA inh-1: 14µM*; LmPK inh: 9%; Shiga inhibitor: -3; TbPYK inhibitor: 2%; RE007 growth inh: 5%; Cycloheximide cs: -1; Giardia growth: -9%; Mammal cell tox: 26%; Giardia FBPA inh-2: 5%; Rabbit FBPA inh: 13%; GAPDH counter: -2%

Results for Cc1ccccc1/C=N/n1c(-c2ccccn2)n[nH]c1=S ?
Giardia FBPA inh-1: 4µM*; LmPK inh: 11%; Shiga inhibitor: -4; TbPYK inhibitor: inconclusive; RE007 growth inh: 6%; Cycloheximide cs: 1; Giardia growth: 4%[38.3 µM]; Mammal cell tox: -8%; Giardia FBPA inh-2: -15%; Rabbit FBPA inh: -17%; GAPDH counter: -17%

How did CC(C)C[C@H](NC(=O)c1nc[nH]c1C(=O)NCCCCCNC(=O)OC(C)(C)C)C(=O)OC(C)(C)C do in these assays?
Giardia FBPA inh-1: 18µM*; LmPK inh: 8%; Shiga inhibitor: -10; TbPYK inhibitor: 4%; RE007 growth inh: 11%; Cycloheximide cs: -2; Giardia growth: -15%; Mammal cell tox: 0%; Giardia FBPA inh-2: -1%; Rabbit FBPA inh: -22%; GAPDH counter: -20%

What do the screens show for `COc1ccc(C)cc1-n1[nH]nnc1=S`?
Giardia FBPA inh-1: 14µM*; LmPK inh: 3%; Shiga inhibitor: -19; TbPYK inhibitor: -17%; RE007 growth inh: -11%; Cycloheximide cs: 0; Giardia growth: -47%; Mammal cell tox: 16%; Giardia FBPA inh-2: 3%; Rabbit FBPA inh: 7%; GAPDH counter: 13%

How did CC(C)CC(=O)N1CCC(N(CCc2ccccc2)Cc2ccccc2)CC1 do in these assays?
Giardia FBPA inh-1: 25µM*; LmPK inh: -1%; Shiga inhibitor: -4; TbPYK inhibitor: 12%; RE007 growth inh: 6%; Cycloheximide cs: 1; Giardia growth: -12%; Mammal cell tox: -8%; Giardia FBPA inh-2: 0%; Rabbit FBPA inh: 0%; GAPDH counter: 6%

What do the screens show for `CCOc1ccccc1N(CC)C(=O)c1noc2c1COc1ccc(C)cc1-2`?
TbPYK inhibitor: -5%

Results for Cc1ccc(-c2n[nH]c(=S)n2/N=C\c2ccco2)cc1 ?
Giardia FBPA inh-1: 7%; LmPK inh: -15%; Shiga inhibitor: -2; TbPYK inhibitor: inconclusive; RE007 growth inh: -2%; Cycloheximide cs: 7

Results for CCCn1c(CCC(=O)Nc2cc(OC)cc(OC)c2)nc2cccnc21 ?
TbPYK inhibitor: -2%
